In PubChem BioAssay (Tox21):
Inconclusive results are not listed. Calls of active or inactive are those of the source. Unless noted, calls follow the shape of the dose curve; as a rule, active = well fitted curve in the direction sought with a large enough effect in the repeat runs; inconclusive = weak or mixed curves; inactive = no such curve, though single readings can be large; an effect the other way counts as inactive or inconclusive.

Assays:
[1] = qHTS assay to identify small molecule agonists of the sonic hedgehog signaling (Shh) pathway - cell viability counter screen (AID 1259366); also: nearly all actives have a fitted effect of over 50% in size
Method in brief: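 After a 4hr attachment at 37C, NIH/3T3 cells bearing an integrated Gli1-driven luciferase reporter were dosed with compounds. Treatment lasted 24hr, with the final hour including CellTiter-Fluor for a fluorescence viability measurement.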

[2] = qHTS assay to identify small molecule antagonists of the sonic hedgehog signaling (Shh) pathway - cell viability counter screen (AID 1259367); also: nearly all actives have a fitted effect of over 55% in size
Method in brief: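 Using CellTiter-Fluor, viability of Gli1-Luc reporter 3T3 cells is read by fluorescence in the wells used for the Shh luciferase assay. Treatment lasts 23 hr with conditioned medium, then reagent 1 hr at 37C.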

[3] = qHTS assay to identify small molecule agonists of the sonic hedgehog signaling (Shh) pathway (AID 1259368; calls by dose curve;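 also: NIH/3T3-derived 3T3Gli1-Luc cells carrying a stable Gli1-driven firefly luciferase reporter; series mostly up to about 92 µM; nearly all actives have a fitted effect of over 15% in size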)
Method in brief: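 A Gli1 transcriptional response element controlled firefly luciferase in 3T3Gli1-Luc cells. Compounds and a positive control were added 4 hr after plating, and cells were incubated a further 24 hr at 37 C before luminescence detection.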

[4] = target: Estrogen receptor beta (Homo sapiens) (UniProt Q92731); assay: qHTS assay to identify small molecule agonists of the estrogen receptor beta (ER-beta) signaling pathway (AID 1259377; active = well fitted activation curve with a large enough effect in the signal ratio in the repeat runs, not every such curve was filed as active; the % refers to the signal ratio)
Sequence of Estrogen receptor beta (Homo sapiens) (Q92731 whole entry, looked up): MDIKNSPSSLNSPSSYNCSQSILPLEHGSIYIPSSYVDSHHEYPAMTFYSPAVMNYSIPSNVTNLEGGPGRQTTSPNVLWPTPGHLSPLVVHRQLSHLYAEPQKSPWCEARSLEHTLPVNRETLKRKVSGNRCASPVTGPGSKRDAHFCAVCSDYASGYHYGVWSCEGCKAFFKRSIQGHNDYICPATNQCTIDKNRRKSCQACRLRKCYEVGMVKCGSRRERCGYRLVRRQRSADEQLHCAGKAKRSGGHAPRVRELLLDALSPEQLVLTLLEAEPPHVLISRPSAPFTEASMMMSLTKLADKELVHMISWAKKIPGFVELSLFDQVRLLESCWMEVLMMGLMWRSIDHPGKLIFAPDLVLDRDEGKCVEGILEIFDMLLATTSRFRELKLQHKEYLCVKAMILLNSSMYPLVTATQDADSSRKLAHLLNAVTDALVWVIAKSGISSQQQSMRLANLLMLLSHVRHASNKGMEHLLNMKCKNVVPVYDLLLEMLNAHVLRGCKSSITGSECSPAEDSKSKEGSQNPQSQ
Method in brief: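 In HEK293T cells bearing a UAS-beta-lactamase reporter under ER-beta control, DMSO-delivered compounds were incubated for 16 hr at 37C. Activity was detected as fluorescence 2 hours after LiveBLAzer B/G FRET substrate addition.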

[5] = target: Estrogen receptor beta (Homo sapiens) (UniProt Q92731); assay: qHTS assay to identify small molecule antagonists of the estrogen receptor beta (ER-beta) signaling pathway (AID 1259378; active = well fitted inhibition curve with a large enough effect in the signal ratio in the repeat runs, not every such curve was filed as active; the % refers to the signal ratio)
Method in brief: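 Antagonist mode: compounds added to beta-lactamase reporter HEK293T ER-beta-UAS cells stimulated with E2 (1nM final), 16 hr at 37C. LiveBLAzer B/G FRET substrate, 2 hours room temperature, fluorescence read-out.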

[6] = qHTS assay to identify small molecule agonists of the androgen receptor (AR) signaling pathway in the presence of an antagonist - cell viability counter screen (AID 1259379);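 also: MDA-kb2 human breast cancer cells carrying an MMTV luciferase reporter; series mostly up to about 92 µM; nearly all actives have a fitted effect of over 25% in size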
Method in brief: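 Seed MDA-kb2 at 3,000 cells/well; incubate 5 hr, 37C, 0% CO2. Add nilutamide to 3.0uM final, then pin compounds at 15 concentrations. Incubate 16 hr. Add CellTiter-Fluor at 15 hr, read fluorescence after 1 hr.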

[7] = qHTS assay to identify small molecule agonists of the estrogen receptor beta (ER-beta) signaling pathway - cell viability counter screen (AID 1259380); also: nearly all actives have a fitted effect of over 30% in size
Method in brief: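 CellTiter-Glo read, 30 min RT, same wells as bla assay; cells ER-beta-UAS-bla HEK293T; 16 hr compound, 37C; medium 2% charcoal-stripped FBS.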

[8] = qHTS assay to identify small molecule antagonists of the estrogen receptor beta (ER-beta) signaling pathway - cell viability counter screen (AID 1259382);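 also: HEK293T cells carrying ER-beta-UAS-bla reporter stimulated with estradiol; series mostly up to about 92 µM; nearly all actives have a fitted effect of over 55% in size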
Method in brief: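 In this multiplexed counter screen, cells were seeded at 2,000 per well in medium with 2% charcoal-stripped FBS and incubated 6 hr before compound and 1nM final E2 were added. Sixteen hours later, ATP-based luminescence reported viability.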

[9] = qHTS assay to identify small molecule agonists of the estrogen receptor alpha (ER-alpha) signaling pathway in the presence of an antagonist - cell viability counter screen (AID 1259386);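 also: series mostly up to about 92 µM; cells exposed to compounds for 22 h at 37 °C before the viability read; nearly all actives have a fitted effect of over 30% in size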
Method in brief: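 Viability counter screen using VM7Luc4E2 (full-length ER-alpha, four ERE-luciferase). The cells were treated with compounds alongside ICI-182,780 10.0nM for 22hr, and live-cell protease fluorescence was quantified with CellTiter-Fluor.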

[10] = target: Progesterone receptor (Homo sapiens) (UniProt P06401); assay: qHTS assay to identify small molecule agonists of the progesterone receptor (PR) signaling pathway (AID 1346784; calls by dose curve; also: nearly all actives have a fitted effect of over 30% in size)
Sequence of Progesterone receptor (Homo sapiens) (P06401 whole entry, looked up): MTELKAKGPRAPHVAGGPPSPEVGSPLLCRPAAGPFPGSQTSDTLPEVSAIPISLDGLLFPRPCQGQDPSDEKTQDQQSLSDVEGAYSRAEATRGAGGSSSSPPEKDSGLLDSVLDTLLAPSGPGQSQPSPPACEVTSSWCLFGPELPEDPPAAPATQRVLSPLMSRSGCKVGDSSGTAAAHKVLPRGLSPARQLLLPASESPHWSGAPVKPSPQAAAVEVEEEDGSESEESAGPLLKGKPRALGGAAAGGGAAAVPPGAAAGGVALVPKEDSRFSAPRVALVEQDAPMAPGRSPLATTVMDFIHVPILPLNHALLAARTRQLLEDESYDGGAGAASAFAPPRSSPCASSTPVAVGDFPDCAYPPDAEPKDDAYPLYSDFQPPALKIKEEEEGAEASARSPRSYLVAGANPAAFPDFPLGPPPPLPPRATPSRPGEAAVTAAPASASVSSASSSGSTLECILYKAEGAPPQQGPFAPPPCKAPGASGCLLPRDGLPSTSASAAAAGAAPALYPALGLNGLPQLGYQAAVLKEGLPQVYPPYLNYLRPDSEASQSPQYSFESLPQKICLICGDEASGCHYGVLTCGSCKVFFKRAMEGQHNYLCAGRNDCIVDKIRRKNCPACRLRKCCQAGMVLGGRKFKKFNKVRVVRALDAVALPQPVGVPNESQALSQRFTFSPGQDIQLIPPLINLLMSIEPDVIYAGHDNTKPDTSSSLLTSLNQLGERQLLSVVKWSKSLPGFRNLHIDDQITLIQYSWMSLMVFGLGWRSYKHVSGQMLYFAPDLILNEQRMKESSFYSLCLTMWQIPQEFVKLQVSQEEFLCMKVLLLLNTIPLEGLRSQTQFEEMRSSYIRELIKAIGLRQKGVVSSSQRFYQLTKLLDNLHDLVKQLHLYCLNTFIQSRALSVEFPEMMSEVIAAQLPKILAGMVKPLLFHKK
Method in brief: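 Using charcoal-stripped serum (2%) to limit endogenous steroids, PR-UAS-bla HEK 293T cells received compounds for 16 hr at 37C after 6 hr plating; beta-lactamase FRET fluorescence was recorded following 2 hr substrate loading at room temperature.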

[11] = target: Progesterone receptor (Homo sapiens) (UniProt P06401); assay: qHTS assay to identify small molecule antagonists of the progesterone receptor (PR) signaling pathway (AID 1346795; active = well fitted inhibition curve with a large enough effect in the signal ratio in the repeat runs, not every such curve was filed as active; the % refers to the signal ratio)
Method in brief: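 Inhibition of R5020-induced (1 nM final) beta-lactamase reporter signal in PR-UAS-bla HEK293T cells was scored by FRET fluorescence after overnight (16 hr) compound treatment.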

[12] = qHTS assay to identify small molecule antagonists of the progesterone receptor (PR) signaling pathway - cell viability counter screen (AID 1346798); also: series mostly up to about 92 µM; nearly all actives have a fitted effect of over 50% in size
Method in brief: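 ATP content as viability readout: CellTiter-Glo luminescence, 30 min room temperature, in PR-UAS-bla HEK293T cells after 16 hr compound/R5020 treatment at 37C and 5% CO2.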

[13] = qHTS assay to identify small molecule agonists of the progesterone receptor (PR) signaling pathway - cell viability counter screen (AID 1346799; calls by dose curve; also: nearly all actives have a fitted effect of over 45% in size)
Method in brief: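 Cytotoxicity in PR-bla HEK293T cells: 16 h compound, 37C; CellTiter-Glo added post-FRET read; luminescence after 30 min RT.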

[14] = qHTS assay to identify small molecule antagonists of the TGF-beta/Smad signaling pathway - cell viability counter screen (AID 1346824); also: nearly all actives have a fitted effect of over 50% in size
Method in brief: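 Cytotoxicity counter-screen run in the same wells as the beta-lactamase Smad reporter read: CellTiter-Glo luminescence after 30 min at room temperature. HEK 293T SBE-bla cells had 5 hr compound exposure at 37 C with TGF-beta1 (0.25 ng/mL stock).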

[15] = qHTS assay to identify small molecule agonists of the TGF-beta/Smad signaling pathway - cell viability counter screen (AID 1346829); also: top concentration of the series differs between compounds; nearly all actives have a fitted effect of over 45% in size
Method in brief: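 Compound-treated SBE-bla HEK 293T cells (5 hr, 37 C) were assessed for viability with CellTiter-Glo in parallel with the reporter read.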

[16] = target: Estrogen receptor (Homo sapiens) (UniProt P03372); assay: qHTS assay to identify small molecule agonists of the estrogen receptor alpha (ER-alpha) signaling pathway in the presence of an antagonist (AID 1259383; calls by dose curve; also: top concentration of the series differs between compounds; nearly all actives have a fitted effect of over 15% in size)
Sequence of Estrogen receptor (Homo sapiens) (P03372 whole entry, looked up): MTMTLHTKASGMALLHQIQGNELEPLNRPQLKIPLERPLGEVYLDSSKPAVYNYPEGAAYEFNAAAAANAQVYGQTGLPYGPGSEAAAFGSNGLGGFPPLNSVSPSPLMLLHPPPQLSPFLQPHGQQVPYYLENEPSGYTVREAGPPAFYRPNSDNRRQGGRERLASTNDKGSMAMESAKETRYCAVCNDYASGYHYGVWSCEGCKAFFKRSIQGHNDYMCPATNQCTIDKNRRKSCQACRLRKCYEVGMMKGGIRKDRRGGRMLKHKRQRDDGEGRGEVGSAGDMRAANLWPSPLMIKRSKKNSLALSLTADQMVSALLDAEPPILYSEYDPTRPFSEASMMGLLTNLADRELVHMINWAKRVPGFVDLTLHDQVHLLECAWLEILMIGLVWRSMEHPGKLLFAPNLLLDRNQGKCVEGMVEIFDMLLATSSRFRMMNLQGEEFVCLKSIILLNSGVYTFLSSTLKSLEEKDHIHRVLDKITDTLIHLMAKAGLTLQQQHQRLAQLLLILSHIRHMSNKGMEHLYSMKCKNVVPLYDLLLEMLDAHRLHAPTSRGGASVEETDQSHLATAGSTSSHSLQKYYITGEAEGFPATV
Method in brief: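 Stably transfected VM7Luc4E2 reporter cells, kept 5 days in charcoal-stripped serum, received ICI-182,780 at 10.0nM final before compound addition. Following 22hr incubation at 37C and 5% CO2, luciferase signal was read by luminescence.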

[17] = qHTS assay to identify small molecule agonists or antagonists of the thyroid stimulating hormone receptor (TSHR) signaling pathway - wild type cell line counter screen (AID 1259384; calls by dose curve)
Method in brief: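 Counter screen in untransfected Hek293: compounds (15-point titration, triplicate) plus phosphodiesterase inhibitor Ro20-1724 added after 18 h plating; 30 min RT. Intracellular cAMP via competitive d2/cryptate immunoassay, 1 h incubation.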

[18] = target: Thyrotropin receptor (Homo sapiens) (UniProt P16473); assay: qHTS assay to identify small molecule antagonists of the thyroid stimulating hormone receptor (TSHR) signaling pathway (AID 1259385; calls by dose curve; also: nearly all actives have a fitted effect of over 20% in size)
Sequence of Thyrotropin receptor (Homo sapiens) (P16473 whole entry, looked up): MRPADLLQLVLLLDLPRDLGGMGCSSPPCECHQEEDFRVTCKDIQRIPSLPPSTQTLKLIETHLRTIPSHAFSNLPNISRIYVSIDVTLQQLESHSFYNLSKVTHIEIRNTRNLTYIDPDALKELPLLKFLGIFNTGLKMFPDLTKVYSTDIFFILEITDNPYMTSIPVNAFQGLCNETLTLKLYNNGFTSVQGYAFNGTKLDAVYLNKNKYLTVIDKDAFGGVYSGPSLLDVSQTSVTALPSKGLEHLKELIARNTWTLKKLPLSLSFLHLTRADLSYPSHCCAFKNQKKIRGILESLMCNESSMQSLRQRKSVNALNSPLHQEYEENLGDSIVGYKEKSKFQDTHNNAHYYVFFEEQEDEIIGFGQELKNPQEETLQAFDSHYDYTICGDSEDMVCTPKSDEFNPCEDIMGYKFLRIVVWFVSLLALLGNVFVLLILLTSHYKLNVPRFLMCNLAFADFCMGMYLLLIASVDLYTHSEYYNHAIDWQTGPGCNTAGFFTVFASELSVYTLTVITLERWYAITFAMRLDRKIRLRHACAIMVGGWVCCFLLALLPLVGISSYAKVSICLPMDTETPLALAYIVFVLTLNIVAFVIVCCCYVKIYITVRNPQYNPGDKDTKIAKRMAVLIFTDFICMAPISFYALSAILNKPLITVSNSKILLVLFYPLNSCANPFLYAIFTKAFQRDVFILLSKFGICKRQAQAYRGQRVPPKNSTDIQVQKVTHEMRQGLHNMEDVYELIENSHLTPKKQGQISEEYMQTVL
Method in brief: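 Antagonist mode: compound-treated TSHR-expressing HEK293 cells were stimulated with 1.5 ng/mL TSH (final) in presence of Ro20-1724 for 30 min at RT. HTRF cAMP detection after 1 h; each compound tested at 15 concentrations, triplicate.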

[19] = qHTS assay to identify small molecule antagonists of the sonic hedgehog signaling (Shh) pathway (AID 1259369; calls by dose curve; also: nearly all actives have a fitted effect of over 45% in size)
Method in brief: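 For antagonist detection, the reporter line received test compounds together with conditioned medium, incubated 24hr at 37 C, 5% CO2, then luminescence was recorded following 30min room-temperature luciferase reagent incubation.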

Measured: Potency

NS(=O)(=O)c1ccccc1OC(F)(F)F
not listed: [16] | [17] | [18] | [19]
inactive: all other assays above

C=CCOCC(CO)(COCC=C)COCC=C
not listed: [19]
inactive: all other assays above

Nc1cc(Cl)cc(S(=O)(=O)O)c1O
not listed: [4] | [5] | [6]
inactive: all other assays above

O=C(Oc1ccccc1C(=O)O)c1ccccc1O
not listed: [4] | [5] | [7]
inactive: all other assays above

CCOC(=O)CC(CC(=O)OCC)(OC(C)=O)C(=O)OCC
not listed: [4] | [5] | [7] | [12] | [16] | [17] | [18]
inactive: all other assays above

CC(C)(c1ccc(Oc2ccc3c(c2)C(=O)OC3=O)cc1)c1ccc(Oc2ccc3c(c2)C(=O)OC3=O)cc1
not listed: [6] | [19]
inactive: all other assays above

CCCCCCCCCCCCCCCC(=O)NCCO
not listed: [4] | [5] | [6] | [12] | [16]
inactive: all other assays above

CCCCCN(CCCOC)C(=O)C(CCC(=O)O)NC(=O)c1ccc(Cl)c(Cl)c1 (stereo not drawn)
not listed: [13] | [17] | [18] | [19]
inactive: all other assays above
